A short description of test [1]: inhibitors of TNFa-induced NFkB p65 translocation, primary screen, imaging, HUVEC, MLSMR starter and 10KST1 sets (AID 438;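 active = inhibition above 20% together with a positive visual image hit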;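 also: compound added about 3h40 before a 20 min TNFalpha stimulation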;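 as to inhibition: signal is the nuclear over cytoplasmic p65 intensity ratio per well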). The conditions noted are these: HUVEC TNFa-induced p65 nuclear translocation; cell count: measured here: nuclei count (cytotoxicity indicator), at 2.08 µM; inhibition: at 2 µM, stronger effect = higher value, 0% TNFa-plus-vehicle, 100% no-TNFa wells.
Test [2] can be described thus: inhibitors of mutant huntingtin aggregation, primary screen, imaging, exon1htt(103Q)mCFP cells, high-content imaging (AID 483).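 Also: compound exposure lasted 3 days before fixation.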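 As to nuclei count: percent of the per-plate median nuclei count of sample wells.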 The conditions noted are these: exon1htt(103Q)mCFP cell line, aggregate imaging, at 2 µM; inhibition of aggregation: stronger effect = higher value; nuclei count: measured here: cell count, toxicity.
The nature of test [3]: inhibitors of E-selectin induction by TNFa, primary screen, imaging, HUVEC, immunofluorescence, MLSMR starter and 10KST1 sets (AID 487;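 active = visually confirmed hit in the image check and inhibition above 20%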;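 as to inhibition: signal is fraction of cell area covered by stained E-selectin grains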;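 as to nuclei count: 100% = median nuclei count of all wells on the same plate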). The conditions noted are these: HUVEC TNFalpha-induced E-selectin immunofluorescence imaging, at 2 µM; inhibition: stronger effect = higher value; nuclei count: measured here: cell number, toxicity.
Test [4] has as its target Voltage-gated potassium channel subunit beta-2 (Rattus norvegicus) (UniProt P62483). In words: KvBeta enzyme negative modulators, primary screen, biochemical, NADPH fluorescence (AID 622;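 active = fluorescence slope higher than the sample average by over 3 SD, cut at about -0.22 in these data, passing the limit was not always enough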;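 also: slope of raw intensity against log time taken from 70 to 1610 s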). The conditions noted are these: recombinant KvBeta, 4-cyanobenzaldehyde reduction, at 10 µM, stronger effect = higher value.
Test [5] shares this target. In words: KvBeta positive modulators, primary screen, biochemical, NADPH fluorescence (AID 623;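 active = NADPH fluorescence slope more negative than the mean of all samples by about 3 SD, 99.7% confidence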;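 also: fluorescence intensity change per second fitted from 20 to 320 s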). The following applies: Recombinant KvBeta, NADPH fluorescence decrease slope, 10 min; at 10 µM; stronger effect = lower value.
The target in test [6] is Alpha-2C adrenergic receptor (Homo sapiens) (UniProt P18825). Kind of test: modulators of alpha2C/GIRK thallium flux, primary screen, cell-based, HEK293 alpha2C/GIRK1/2 (AID 624;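 active = fluorescence slope after compound addition differing from the mean of all screened samples at 99.7% confidence, in either direction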;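 also: slope of fluorescence ratio to pre-addition baseline per second over 15 to 24 s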). The conditions noted are these: thallium flux BTC fluorescence, at 10 µM, actives lie on both sides.
Test [7] can be described thus: inhibitors of Sendai virus-induced IRF3 signaling, primary screen, TLR/RLR signaling modifier project, cell-based, Sendai virus stimulus, luciferase, 10K MLSCN set (AID 602276;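 active = inhibition at or above 50% at 10 µM; inactive = inhibition below 50%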;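 also: firefly luciferase from ISG56 promoter only with Renilla not read in this screen; 0% = Sendai virus plus DMSO and 100% = medium plus DMSO without virus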). The conditions noted are these: HEK293 RL24 IRF3 luciferase reporter, at 10 µM, stronger effect = higher value.
The nature of test [8]: inhibitors of poly I:C-induced TLR3 signaling, primary screen, cell-based, poly I:C stimulus, luciferase, 10K MLSCN set (AID 602277;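 active = inhibition of the reporter signal at or above 50%; inactive = inhibition below 50%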). The conditions noted are these: HEK293-TLR3 RL24 IRF3 luciferase reporter, at 10 µM, stronger effect = higher value.

Activity calls are given as the source filed them.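 The calls were made as follows, unless noted: active = visual image review flags a hit and inhibition of aggregation exceeds 20%; inconclusive = visual hit but inhibition at or below 20%; inactive = no hit on visual image review.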

Sequence of Alpha-2C adrenergic receptor (Homo sapiens) (P18825 whole entry, looked up): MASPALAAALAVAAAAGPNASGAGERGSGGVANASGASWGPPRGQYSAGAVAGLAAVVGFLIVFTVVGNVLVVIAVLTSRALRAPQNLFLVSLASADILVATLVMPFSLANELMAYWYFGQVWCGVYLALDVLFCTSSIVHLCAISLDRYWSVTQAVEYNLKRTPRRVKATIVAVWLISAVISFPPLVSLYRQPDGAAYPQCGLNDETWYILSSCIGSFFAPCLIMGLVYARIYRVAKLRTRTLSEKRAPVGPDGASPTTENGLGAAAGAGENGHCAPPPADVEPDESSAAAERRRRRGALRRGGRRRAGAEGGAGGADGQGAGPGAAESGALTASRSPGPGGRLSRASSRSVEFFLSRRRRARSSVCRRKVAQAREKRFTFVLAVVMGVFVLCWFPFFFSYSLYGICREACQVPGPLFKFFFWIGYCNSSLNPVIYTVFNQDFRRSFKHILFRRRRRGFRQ
Sequence of Voltage-gated potassium channel subunit beta-2 (Rattus norvegicus) (P62483 whole entry, looked up): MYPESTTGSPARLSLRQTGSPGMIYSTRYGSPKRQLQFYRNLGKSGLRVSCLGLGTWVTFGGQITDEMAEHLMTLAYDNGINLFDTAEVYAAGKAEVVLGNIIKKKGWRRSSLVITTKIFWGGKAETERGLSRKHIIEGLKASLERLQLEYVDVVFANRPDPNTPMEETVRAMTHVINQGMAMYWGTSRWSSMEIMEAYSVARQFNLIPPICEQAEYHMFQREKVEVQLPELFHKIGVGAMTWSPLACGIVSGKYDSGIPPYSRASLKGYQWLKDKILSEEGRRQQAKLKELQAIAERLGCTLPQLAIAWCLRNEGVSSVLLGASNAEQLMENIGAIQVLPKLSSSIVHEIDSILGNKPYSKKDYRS

With `Cc1csc(NC(=O)C(Cc2ccccc2)n2cccc2)n1` (centres undefined), the cell count in test [1] came to 497. The inhibition in test [1] is -3.7% (inactive); in test [3], -38.3% (inactive); in test [7], 1.35% (inactive); in test [8] it was -7.22% (inactive). Further, the inhibition of aggregation in test [2] is 27% (inactive). The values for the nuclei count in test [2] and in test [3] were 56.5% and 117%, respectively. Further, in test [4], the fluorescence slope was -0.538 (inactive). Also, the NADPH fluorescence slope in test [5] was -5.3e-06 (inactive). In addition, the slope in test [6] was 0.0101 (active).
Regarding `COCCNC(=O)c1snc2ccc(Cl)cc12`, the cell count in test [1] was 375. Besides, the inhibition was 6.7% (inactive) in test [1], -175% (inactive) in test [3], -23.6% (inactive) in test [7] and -62.4% (inactive) in test [8]. For the same molecule, the inhibition of aggregation in test [2] was 4.9% (inactive). For the same molecule, the nuclei count in test [2] amounted to 89.8%; in test [3], 97.3%. Further, the fluorescence slope in test [4] was -0.563 (inactive). In addition, the NADPH fluorescence slope in test [5] was 3.8e-05 (inactive). The slope in test [6] is 0.00546 (inactive).
Take `Cc1ccc(N2C(=O)c3ccccc3C2Nc2cccnc2)nc1` (centres undefined): the cell count in test [1] came out at 513. Besides, the inhibition was -7.7% (inactive) in test [1], -91.7% (inactive) in test [3], -2.85% (inactive) in test [7] and 4.9% (inactive) in test [8]. Moreover, the inhibition of aggregation in test [2] was 2.4% (inactive). The figures for the nuclei count in test [2] and in test [3] were 92.8% and 138%, respectively. Also, the fluorescence slope in test [4] is -0.585 (inactive). For the same molecule, the NADPH fluorescence slope in test [5] was 2e-05 (inactive). Besides, the slope in test [6] is 0.0064 (inactive).
Turning to `COc1ccc(CCNC(=O)C2CCN(C(=O)N(C)C)CC2)cc1OC`, the cell count in test [1] is 618. Besides, the inhibition in test [1] was 0.9% (inactive); in test [3], -74.3% (inactive); in test [7], 6.71% (inactive); in test [8] it was -1.45% (inactive). The inhibition of aggregation in test [2] is 3.5% (inactive). Further, the nuclei count is 44.3% in test [2] and 106% in test [3]. Also, the fluorescence slope in test [4] is -0.386 (inactive). Besides, the NADPH fluorescence slope in test [5] was -1.9e-05 (inactive). Further, in test [6], the slope is 0.00486 (inactive).
On to `CS(=O)(=O)N(CC(=O)N1CCc2ccccc2C1)c1ccc2c(c1)OCO2`, for which, in test [1], the cell count stood at 262. Also, the inhibition in test [1] was 1.6% (inactive); in test [3] it was 14.1% (inactive); in test [7], 11% (inactive); in test [8] it was 23.8% (inactive). In addition, the inhibition of aggregation in test [2] is 17% (inactive). The nuclei count was 97.2% in test [2] and 77.8% in test [3]. Further, the fluorescence slope in test [4] was -0.481 (inactive). Moreover, in test [5], the NADPH fluorescence slope was -5.5e-05 (inactive). Also, in test [6], the slope is 0.00584 (inactive).
In the case of `CC(C)Cn1c(CN2CCCCC2C)nc2c1c(=O)n(C)c(=O)n2C` (centres undefined), the cell count in test [1] was 693. In addition, the inhibition in test [1] was -10% (inactive); in test [3] it was -25% (inactive); in test [7], 2.69% (inactive); in test [8], 21.9% (inactive). The inhibition of aggregation in test [2] is 12.5% (inactive). For the same molecule, the nuclei count in test [2] came to 93%; in test [3], 116%. In addition, the fluorescence slope in test [4] was -0.537 (inactive). The NADPH fluorescence slope in test [5] is -1.5e-05 (inactive). Also, in test [6], the slope is 0.00589 (inactive).
Regarding `C=CC(O)(C#CCN(CC)CC)c1ccccc1` (centres undefined), in test [1], the cell count came to 740. Also, the inhibition was -36% (inactive) in test [1], -53.6% (inactive) in test [3], 4.67% (inactive) in test [7] and 11.4% (inactive) in test [8]. For the same molecule, the inhibition of aggregation in test [2] is -18.5% (inactive). Also, the figures for the nuclei count in test [2] and in test [3] were 107% and 110%, respectively. Further, the fluorescence slope in test [4] is -0.596 (inactive). The NADPH fluorescence slope in test [5] is -5e-05 (inactive). In addition, the slope in test [6] was 0.0061 (inactive).
For the molecule `c1cc(-c2nc3ccccc3o2)nc(-c2nc3ccccc3o2)c1`, the cell count in test [1] is 426. The inhibition in test [1] was 17% (inactive); in test [3], 9.6% (inactive); in test [7], 16.6% (inactive); in test [8], 30.1% (inactive). For the same molecule, the inhibition of aggregation in test [2] was -10.7% (inactive). Moreover, the results for the nuclei count in test [2] and in test [3] were 82.8% and 113%, respectively. In addition, the fluorescence slope in test [4] was -0.39 (inactive). Besides, in test [5], the NADPH fluorescence slope was -5.8e-05 (inactive). The slope in test [6] is 0.00362 (inactive).
Turning to `N#CCc1c(C#N)c(N)nc(N2CCN(S(=O)(=O)c3ccccc3)CC2)c1C#N`, the cell count in test [1] was 349. In addition, the inhibition was 1.3% (inactive) in test [1], 14.3% (inactive) in test [3], 11% (inactive) in test [7] and 34.3% (inactive) in test [8]. The inhibition of aggregation in test [2] is -7.2% (inactive). Also, the nuclei count in test [2] amounted to 96.4%; in test [3] it was 108%. In test [4], the fluorescence slope is -0.427 (inactive). In addition, the NADPH fluorescence slope in test [5] is -4.2e-05 (inactive). Moreover, the slope in test [6] is 0.00665 (inactive).
For `CCC(C)(C)NC(=O)C(c1ccco1)N(C(=O)Cn1nnc2ccccc21)c1ccc2c(c1)OCO2` (centres undefined), the cell count in test [1] is 497. Besides, the inhibition in test [1] is -25% (inactive); in test [3], -10.4% (inactive); in test [7] it was 14.6% (inactive); in test [8] it was 21% (inactive). Further, the inhibition of aggregation in test [2] was 14.5% (inactive). Besides, the nuclei count was 86% in test [2] and 102% in test [3]. Also, the fluorescence slope in test [4] is -0.522 (inactive). In addition, the NADPH fluorescence slope in test [5] is -2e-05 (inactive). The slope in test [6] is 0.00407 (inactive).
Take `CCOC(=O)c1cc2sccc2n1Cc1ccccc1`: the cell count in test [1] was 417. Besides, the inhibition in test [1] was 7.3% (inactive); in test [3] it was -147% (inactive); in test [7], -10.3% (inactive); in test [8] it was -7.29% (inactive). Moreover, the inhibition of aggregation in test [2] was -5.2% (inactive). Moreover, the results for the nuclei count in test [2] and in test [3] were 101% and 99.7%, respectively. The fluorescence slope in test [4] was -0.598 (inactive). For the same molecule, the NADPH fluorescence slope in test [5] is -9.9e-06 (inactive). Further, the slope in test [6] was 0.00361 (inactive).
In the case of `Cn1c(-c2cc(Br)ccc2O)n[nH]c1=S`, in test [1], the cell count came out at 440. For the same molecule, the inhibition in test [1] is 5.5% (inactive); in test [3], -76.5% (inactive); in test [7], -4.65% (inactive); in test [8] it was -14.4% (inactive). Besides, in test [2], the inhibition of aggregation was -2.6% (inactive). Further, the figures for the nuclei count in test [2] and in test [3] were 109% and 118%, respectively. Also, the fluorescence slope in test [4] was -0.51 (inactive). Moreover, in test [5], the NADPH fluorescence slope is 4.9e-05 (inactive). Moreover, the slope in test [6] was 0.00989 (inactive).
With `C(=C\c1ccccc1)/CSc1nnc(-c2ccccn2)n1Cc1ccco1`, the cell count in test [1] came out at 574. In addition, the inhibition in test [1] is 1.1% (inactive); in test [3], -95.8% (inactive); in test [7] it was 68.5% (active); in test [8] it was 58.9% (active). Further, the inhibition of aggregation in test [2] was -38.4% (inactive). The results for the nuclei count in test [2] and in test [3] were 24% and 109%, respectively. For the same molecule, the fluorescence slope in test [4] was -0.5 (inactive). In addition, the NADPH fluorescence slope in test [5] was -5.3e-05 (inactive). In addition, in test [6], the slope was 0.00478 (inactive).
In the case of `Cc1ccc(-c2nnc(N(C)C(=O)c3ccccn3)s2)cn1`, the cell count in test [1] is 500. The inhibition in test [1] is 6.8% (inactive); in test [3] it was -60.4% (inactive); in test [7], -13% (inactive); in test [8], -49% (inactive). The inhibition of aggregation in test [2] was -1.4% (inactive). The figures for the nuclei count in test [2] and in test [3] were 105% and 97.9%, respectively. Also, in test [4], the fluorescence slope was -0.495 (inactive). The NADPH fluorescence slope in test [5] was -4.7e-05 (inactive). The slope in test [6] was 0.00529 (inactive).
